The results in this text go back to ChEMBL document CHEMBL4513216, “Probing the Open Global Health Chemical Diversity Library for Multistage-Active Starting Points for Next-Generation Antimalarials” (ACS Infect Dis, 2020).

Each structure is given as a SMILES string. The campaign covered roughly 69,000 compounds. About 8,600 (12%) showed an effect of 50% or more. Only a selection was taken, and strong results are over-represented in it overall.

In the assay the test system is Plasmodium berghei. In words: Screen against P. berghei liver stage (PbLuc), transformed with Luciferase, at 10uM. Conditions: tested at 10 uM. It is filed as functional, HepG2.
As to `CN(C)CCn1ccnc1C1CCCN(c2cc(N)ncn2)C1` (stereo not given), the INHIBITION is recorded as 28%.
With `O=C(NCCn1ccnc1)NCC(c1ccco1)N1CCCC1` (stereo not given) the figure was -14%; with `CCn1c(=O)n(CCC(=O)N(C)Cc2ccc(C)o2)c2ccccc21`, 15.4%; with `CCc1nc(C(=O)N2CC(C)CN(C)c3ccccc32)c[nH]1` (stereo not given), -15%.
Take `CN(CC1(CO)CCOCC1)[C@@H]1c2ccccc2C2(CCNCC2)[C@H]1O`: the INHIBITION is recorded as 21.55%.
With `O=C(c1n[nH]c(=O)c2ccccc12)N1CCCCC1c1ccn[nH]1` (stereo not given) the figure was 40.9%; with `OCc1ccc(CN(CCCn2ccnc2)Cc2ccncc2)o1`, 42.1%.
With `c1nc(N2CCOCC2)nc2c1COCC21CCN(CC2CC2)C1` (stereo not given) the figure was -7.59%.
With `CC1(C)[C@H](Cc2cc(CO)on2)C[C@@H]1N(CC1CC1)CC1CC1` the figure was 27.2%; with `O=C(c1cscn1)N1CCc2ncc(Cn3cncn3)n2CC1`, 38.1%; with `CCOc1cccc(C(=O)NCCC(=O)NCc2ccncc2)c1`, -5.78%.
Consider `N#Cc1ccccc1N1CCCN(C(=O)CCc2cccs2)CC1`, for which the INHIBITION is reported as -29.1%.
With `CCN1CCCC1CNCc1cc2cc(OC)c(OC)cc2[nH]c1=O` (stereo not given) the figure was 18.3%.
With `Cc1ccc(CN2C[C@@H]3COC[C@@H](CC(=O)N4CCOCC4)[C@@H]3C2)s1` the figure was -3.52%; with `Cc1cnc(N2C[C@@H]3[C@@H](C2)OCC(=O)N3CCN(C)C)nc1`, 73.3%.
With `CC(NC(=O)Nc1cc(F)ccc1N1CCCCC1)c1nncn1C` (stereo not given) the figure was 25.7%.
As for `CCCc1n[nH]c(C2CN(CCS(=O)(=O)CC)CCO2)n1` (stereo not given), the INHIBITION is recorded as 44.1%.
With `CCc1cc(N2CCC(NCCSc3nnnn3C)CC2)nc(C)n1`, the INHIBITION came out at 61.8%.
Regarding `Cc1noc(C)c1CN1CCOC(CNc2cccnn2)C1` (stereo not given), the INHIBITION came out at -7.35%.
Regarding `COc1ccccc1CNC(=O)C(C)N1CC(n2nc(C)cc2C)C1` (stereo not given), the INHIBITION was 6.27%.
For the compound `Cc1ncccc1Oc1ncnc(N2CCCC(O)(CO)CC2)c1C` (stereo not given), the INHIBITION is given as 36.7%.
With `COCc1n[nH]/c(=N\C(=O)c2c3c(nc4onc(C)c24)CCC3)s1`, the INHIBITION is recorded as 10.7%.
With `Cc1nnc(N2CCOC(C)(C(=O)NC3CCCC3)C2)c2ccccc12` (stereo not given) the figure was 4.41%; with `Cc1cc(NC(=O)Cn2ncc(SCC(N)=O)c(Cl)c2=O)ccc1Br`, 49.7%.
For `CN(Cc1ccc2c(c1)OCO2)C(=O)C1CC(c2cccc(F)c2)=NO1` (stereo not given), the INHIBITION is recorded as -14.3%.
With `CC(C)CNC(=O)Cn1ccc2ccccc21` the figure was 25.7%; with `c1ccc2oc(CN3CCCC3Cn3cncn3)nc2c1` (stereo not given), -4.94%.
On to `CCc1nccn1-c1cncc(C2CCCN2Cc2ccccc2)n1` (stereo not given), for which the INHIBITION is recorded as 45.6%.
Consider `COCCCSc1ccc(NCc2scnc2C)cc1`, for which the INHIBITION is 95.4%.
With `O=C(NCCCc1nc(=O)[nH][nH]1)Nc1ccc(Cl)cc1` the figure was 23.9%.
With `CCc1nnc2n1CCN(Cc1csc(Cc3ccccc3)n1)C2` the figure was 19.2%.
On to `COc1cccc(CNC(=O)C(C)N2CC(n3nc(C)cc3C)C2)c1` (stereo not given), for which the INHIBITION amounted to 39.8%.
With `CCOCCC1(CNC(=O)c2ccncc2)CCC1` the figure was -37.7%.
Regarding `CNc1cc(C)nc(C2CN(Cc3cc[nH]n3)CCO2)c1` (stereo not given), the INHIBITION was 67.7%.
With `CC(C)(C)c1ccc(S(=O)(=O)CCNC(=O)c2cnccn2)cc1` the figure was 26.8%.
With `CN1CCN(c2ccccc2NC(=O)NCC[S+](C)[O-])CC1` (stereo not given) the figure was 39.3%.
With `CC(C)CS(=O)(=O)N1C[C@@H]2C[C@H](C(=O)Nc3cccnc3)[C@H](C1)O2` the figure was -10.3%.
`O=C(NCC1CCOC1)Nc1ccc(OCC(F)(F)F)nc1` (stereo not given): the INHIBITION is 23.2%.
As for `O=C(O)[C@@H]1CN(C(=O)CCN2CCCCC2)C[C@H]1c1ccccc1`, the INHIBITION is recorded as -24%.
With `CC(C)Cc1noc(CN(C)c2cc(C(C)C)nc3ccnn23)n1` the figure was 23.5%.
As to `c1ccc(Cc2noc(CN(Cc3cccs3)CC3CCCO3)n2)cc1` (stereo not given), the INHIBITION was 15.3%.
With `Cc1nc(CN(C)C2CCN(Cc3cnc(C)s3)C2)no1` (stereo not given) the figure was -29.8%; with `COc1ccc(OC)c(CNC2CCCN(c3cccnn3)C2)c1` (stereo not given), 30.5%.
In the case of `NC(=O)C1CN(C(=O)c2ccc(F)cc2)CCN1CCc1ccccc1` (stereo not given), the INHIBITION is on record as 22%.
With `C[C@H]1C[C@@H]2CCN(C(=O)c3ccccn3)C[C@H]2O1`, the INHIBITION was -0.813%.
On to `CCCN1CCN(C(=O)c2scnc2C)CC1`, for which the INHIBITION stood at 11.1%.
Take `CC(NC(=O)NCCCc1n[nH]c(N)c1C#N)c1ccccc1` (stereo not given): the INHIBITION is listed as 31%.
With `CCN1CCC2(C=C(C(=O)N(C)C)c3ccccc32)CC1`, the INHIBITION was 41.2%.
Regarding `CC(C)c1ccc(O)c(C(=O)NC2CCN(c3ncccn3)CC2)c1`, the INHIBITION worked out at 0.643%.
With `CN(Cc1ccccc1F)C(=O)c1cc(Cl)c[nH]1` the figure was 15.4%; with `c1coc(-c2[nH]c3ncccc3c2CN2CCCOCC2)c1`, 50.1%.
`COc1ncccc1CNC(=O)c1cnc(C)cn1`: the INHIBITION is -7.7%.
With `OCCN1CCN(Cc2cc3c(cc2Br)OCCO3)CC1` the figure was 31.5%; with `CC(C)NC(=O)C1CCc2nnc(C(C)(C)C)n21` (stereo not given), -15.5%.
As to `CC(C)Nc1cc(-c2c[nH]nc2C2CCN(C(=O)C3CCC3)C2)ccn1` (stereo not given), the INHIBITION amounted to 88.45%.
With `Cc1cc(C)n(-c2ccc(C(=O)NCC(CO)Cc3ccco3)cc2)n1` (stereo not given) the figure was 32.1%.
With `O=S(=O)(c1ccccc1)N1CCCN(CCCn2ccnc2)CC1` the figure was 37%; with `COc1cccc(CNC(=O)c2nc3c(o2)CN(C(=O)N(C)C)C3)c1`, 48.2%.
With `Cn1nnnc1SC1CCc2ccccc2NC1=O` (stereo not given) the figure was 56.3%; with `CCc1nc(CN(C)C(=O)c2ccc(OCCCOC)nc2)cs1`, 82.5%; with `Cc1n[nH]c(CN2CCN(Cc3ccccc3)[C@@H]3CS(=O)(=O)C[C@@H]32)n1`, 18.9%.
With `O=C(Nc1nc2c(s1)CN(S(=O)(=O)C1CC1)CC2)c1ccccn1`, the INHIBITION was 39.3%.
With `CCCc1noc(C(C)N(CC)Cc2ccco2)n1` (stereo not given) the figure was -30.5%; with `COc1cc(CNC2CCCN(c3ncccn3)C2)cc2c1OCO2` (stereo not given), -34.8%.
Take `Cc1cc(CNc2ccnn2C)ccc1-n1cncn1`: the INHIBITION is given as 62.8%.
With `COCCCC1(CO)CCCN(C(=O)c2cnc3c(c2)CCCC3)C1` (stereo not given) the figure was 35.9%; with `Cc1csc2c(N3CCNC(C(=O)N4CCCC4)C3)ncnc12` (stereo not given), -10.1%.
Take `COc1ncc(Cl)c(NCc2ccc(C(=O)N(C)C)cc2)n1`: the INHIBITION worked out at 58.9%.
Regarding `CCOCCCn1c(NC(=O)c2cc(C)no2)nc2ccccc21`, the INHIBITION is on record as 5.7%.
Consider `CN(Cc1cccnc1)C1CC2(CCN(c3ncc(F)cn3)CC2)C1`, for which the INHIBITION was 49.1%.
On to `CS(=O)(=O)N1Cc2ccccc2CC2(CCN(Cc3ccccc3)C2)C1` (stereo not given), for which the INHIBITION was 55.7%.
With `CC(NC(=O)NC1CC1)c1nc(-c2ccccc2)cs1` (stereo not given) the figure was 11.5%; with `O=C(c1cc[nH]n1)N1CCc2onc(COc3cccnc3)c2C1`, 67.2%; with `CCn1ncc2c1CCCC2NCc1cc(C)ccc1OC` (stereo not given), 9.14%.
With `CCOc1ncccc1NC(=O)N1CCCC(CNC(N)=O)C1` (stereo not given) the figure was 22.8%; with `CC(C)c1nccn1C1CCCN(C(=O)c2ccc3c(c2)COC3)C1` (stereo not given), -49.5%; with `COc1ncccc1C(=O)N1CCCC(n2ccnc2C)C1` (stereo not given), 54.7%.
For the compound `CO[C@H]1CCN(S(=O)(=O)c2cccs2)[C@H]1Cc1ccncc1`, the INHIBITION is listed as 7.77%.
With `O=C(CO)N1CCC(c2ccnc(Nc3cc(C(F)(F)F)ccn3)n2)C1` (stereo not given) the figure was 20.2%; with `CC(=O)N1CCN(C(=O)NC(C)C)CC2(CNC(=O)C2)C1` (stereo not given), -2.17%.
`CN(C)c1nc2n(c(=O)n1)CCN2C(=O)Nc1ccc(Cl)cc1`: the INHIBITION was -25.5%.
With `CCN(C1CCN(c2cccc(F)c2C(C)=O)CC1)S(C)(=O)=O` the figure was 20.4%; with `c1ccc(Cn2cccn2)c(CNCc2cnc(N3CCCC3)nc2)c1`, 22.6%; with `Cc1nc(-c2nnc[nH]2)sc1C(=O)N1CCCC1c1ccsc1` (stereo not given), 72.5%.
Regarding `Cc1nc2ncccn2c1C(=O)N1CCc2[nH]cnc2C1`, the INHIBITION is reported as 22.5%.
In the case of `CCCn1ccnc1-c1nccn1CCC(N)=O`, the INHIBITION is given as 29.8%.
With `Cn1ccc(C(=O)N2C[C@@H]3CN(CC4CC4)CCO[C@@H]3C2)n1` the figure was 27.5%; with `CCN1C[C@H]2CCN(C(=O)NC)CC[C@H]2S1(=O)=O`, -0.813%.
With `CN1CCC(c2nc3ccc(-c4ccccc4)cn3n2)CC1` the figure was -15.7%; with `CCO[C@@H]1CCN(C(=O)N(C)C)[C@@H]1Cc1cnn(C)c1`, 12.4%; with `CC(=O)NCc1cc2n(n1)CCN(Cc1cccc(Cl)c1F)C2`, 10.7%.
Take `Cc1noc(C)c1CN1CC[C@H](OCC2CC2)[C@@H](Cc2ccccc2)C1`: the INHIBITION was 53.2%.
For the compound `Cc1ccc(-c2ncc(CNc3cnccc3CO)s2)o1`, the INHIBITION came to 11.1%.
As to `CCN1CCN(c2ccccc2NC(=O)N(C)C2CCSC2)CC1` (stereo not given), the INHIBITION is given as 74.9%.
As for `CNC(=O)NC(=O)CN1CCC(c2c[nH]c3ccc(OC)cc23)CC1`, the INHIBITION is 15.1%.
With `C1CN(Cc2noc(C3CC3)n2)CCN(Cc2nnc(C3CC3)o2)C1` the figure was 74.9%; with `Cc1csc(N2CCN(Cc3nnsc3Cl)CC2C)n1` (stereo not given), 45.2%; with `c1cc(CN2CCc3cncnc3C2)c2c(c1)OCCO2`, 41.6%.
On to `CN1CC[C@H]2[C@H](C[C@@H](CN3CCCC3)N2c2nccs2)C1`, for which the INHIBITION is given as 34.5%.
On to `Cc1ccc(S(=O)(=O)N2CCC3(CC(C(=O)NC4CCC4)=NO3)C2)cc1` (stereo not given), for which the INHIBITION is 5.67%.
With `OCC1(NCc2cccc(-n3cccn3)c2)CCOCC1` the figure was 43.4%; with `CCCN1CCCn2c(nc(CNC(=O)c3nccn3C)cc2=O)C1`, 66.8%; with `O=C1N(c2cncnc2)CCC12CCCN(Cc1ccccn1)C2` (stereo not given), -11.5%.
On to `Cc1nc(-c2ccccc2)sc1CNC1CCc2ncnn2C1` (stereo not given), for which the INHIBITION was 8.64%.
With `O=C(c1ccc(Cl)cc1)N1CCC(N2CCCOC2=O)CC1` the figure was 48.2%.
Regarding `CC(C)c1nnc2n1CCN(CCC(=O)N1CCc3ccccc31)C2`, the INHIBITION was 13.7%.
In the case of `Cc1ccc(NC(=O)c2coc(C)n2)c(C)c1`, the INHIBITION is 62.3%.
With `CCOCc1cnc2n1CCN(C(=O)c1ccccc1)C2C` (stereo not given) the figure was 57.5%; with `CN(C)[C@@H]1CN(C(=O)c2ccc(C#N)cc2)[C@@H]2CCCO[C@H]12`, -73.3%; with `Cc1ccc(S(=O)(=O)N2CCN(CCC(N)=O)CC2)s1`, 38.8%.
